Measured values: the supplement of paper PMC11732987, “Enantioselective OTUD7B fragment discovery through chemoproteomics screening and high-throughput optimisation” (Communications Chemistry, 2025)

Experiments:
Assay in all cases: log2 ratio of Biotin-Ahx-Ub-VS probe labelling (fragment/DMSO); higher = less target engagement (more negative = stronger competition), active = hit call of the paper (q ≤ 0.05, log2 ratio ≤ -1)
Settings in all cases: compound concentration: 200 uM; treatment time: 3 h
[1] = molecular target: T1, USP19 (UniProt O94966)
T1 sequence (whole entry): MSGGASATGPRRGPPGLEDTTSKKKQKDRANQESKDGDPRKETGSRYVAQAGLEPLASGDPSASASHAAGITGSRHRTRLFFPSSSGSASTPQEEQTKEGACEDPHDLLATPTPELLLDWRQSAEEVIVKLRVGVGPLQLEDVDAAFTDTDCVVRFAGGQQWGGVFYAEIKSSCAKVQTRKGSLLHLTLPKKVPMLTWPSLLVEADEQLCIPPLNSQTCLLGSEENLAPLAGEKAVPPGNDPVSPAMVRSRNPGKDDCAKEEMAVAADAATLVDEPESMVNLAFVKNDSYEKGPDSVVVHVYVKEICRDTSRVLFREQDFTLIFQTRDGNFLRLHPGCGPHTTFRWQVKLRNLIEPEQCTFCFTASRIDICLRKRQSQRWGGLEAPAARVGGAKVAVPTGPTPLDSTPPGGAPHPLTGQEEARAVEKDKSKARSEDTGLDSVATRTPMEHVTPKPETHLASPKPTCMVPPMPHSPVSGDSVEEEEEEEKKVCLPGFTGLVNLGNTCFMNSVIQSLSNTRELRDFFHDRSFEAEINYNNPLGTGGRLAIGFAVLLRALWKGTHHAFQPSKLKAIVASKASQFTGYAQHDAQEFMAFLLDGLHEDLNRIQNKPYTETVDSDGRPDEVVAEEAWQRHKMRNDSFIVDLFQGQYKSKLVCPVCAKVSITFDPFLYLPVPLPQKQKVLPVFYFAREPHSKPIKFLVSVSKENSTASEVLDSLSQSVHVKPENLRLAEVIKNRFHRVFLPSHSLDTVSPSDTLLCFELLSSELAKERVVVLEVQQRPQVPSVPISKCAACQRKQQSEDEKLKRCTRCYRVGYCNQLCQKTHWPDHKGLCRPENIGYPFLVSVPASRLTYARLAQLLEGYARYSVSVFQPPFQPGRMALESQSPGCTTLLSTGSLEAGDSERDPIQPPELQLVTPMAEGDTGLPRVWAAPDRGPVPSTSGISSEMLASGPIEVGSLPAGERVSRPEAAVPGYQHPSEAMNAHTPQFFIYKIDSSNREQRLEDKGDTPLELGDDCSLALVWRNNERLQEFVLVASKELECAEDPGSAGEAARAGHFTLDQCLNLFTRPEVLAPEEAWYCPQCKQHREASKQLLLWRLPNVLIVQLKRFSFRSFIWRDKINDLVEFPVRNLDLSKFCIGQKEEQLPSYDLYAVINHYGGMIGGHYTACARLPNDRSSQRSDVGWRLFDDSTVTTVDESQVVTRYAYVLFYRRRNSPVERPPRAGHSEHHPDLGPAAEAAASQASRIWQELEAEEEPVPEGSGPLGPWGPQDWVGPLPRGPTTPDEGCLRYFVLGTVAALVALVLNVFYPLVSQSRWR
Procedure, shortened: (§1)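 HEK293T lysate in Tris/CHAPS/IGEPAL buffer with protease inhibitors (495 µg per sample) was given fragment at 200 µM or vehicle for 3 h, in triplicate. It then received Biotin-Ahx-Ub-VS at 0.5 µM final for 1 h. Labelled DUBs were NeutrAvidin-enriched, digested with LysC and trypsin, and run by diaPASEF LC-MS/MS. Values are average log2 fragment/vehicle ratios by unpaired t-test on global-median-normalised Spectronaut quantities of proteins with ≥2 unique peptides.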

[2] = molecular target: T2, USP22 (UniProt Q9UPT9)
T2 sequence (whole entry): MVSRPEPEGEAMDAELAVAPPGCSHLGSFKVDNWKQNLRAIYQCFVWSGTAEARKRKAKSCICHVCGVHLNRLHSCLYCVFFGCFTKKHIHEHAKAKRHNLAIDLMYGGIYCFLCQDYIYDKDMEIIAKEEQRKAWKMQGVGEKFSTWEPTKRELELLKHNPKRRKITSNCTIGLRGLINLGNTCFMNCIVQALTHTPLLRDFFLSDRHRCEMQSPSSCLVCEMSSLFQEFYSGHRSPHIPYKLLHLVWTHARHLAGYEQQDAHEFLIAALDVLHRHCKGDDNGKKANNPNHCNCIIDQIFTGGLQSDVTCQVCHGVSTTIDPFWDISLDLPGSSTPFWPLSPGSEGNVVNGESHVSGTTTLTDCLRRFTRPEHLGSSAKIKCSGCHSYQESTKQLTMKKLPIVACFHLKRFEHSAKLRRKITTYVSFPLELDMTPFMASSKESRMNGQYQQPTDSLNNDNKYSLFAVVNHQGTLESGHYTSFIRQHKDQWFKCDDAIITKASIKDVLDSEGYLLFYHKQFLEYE
Procedure, shortened: as §1

[3] = molecular target: USP24 (UniProt Q9UPU5)
Sequence of USP24 (Q9UPU5 whole entry): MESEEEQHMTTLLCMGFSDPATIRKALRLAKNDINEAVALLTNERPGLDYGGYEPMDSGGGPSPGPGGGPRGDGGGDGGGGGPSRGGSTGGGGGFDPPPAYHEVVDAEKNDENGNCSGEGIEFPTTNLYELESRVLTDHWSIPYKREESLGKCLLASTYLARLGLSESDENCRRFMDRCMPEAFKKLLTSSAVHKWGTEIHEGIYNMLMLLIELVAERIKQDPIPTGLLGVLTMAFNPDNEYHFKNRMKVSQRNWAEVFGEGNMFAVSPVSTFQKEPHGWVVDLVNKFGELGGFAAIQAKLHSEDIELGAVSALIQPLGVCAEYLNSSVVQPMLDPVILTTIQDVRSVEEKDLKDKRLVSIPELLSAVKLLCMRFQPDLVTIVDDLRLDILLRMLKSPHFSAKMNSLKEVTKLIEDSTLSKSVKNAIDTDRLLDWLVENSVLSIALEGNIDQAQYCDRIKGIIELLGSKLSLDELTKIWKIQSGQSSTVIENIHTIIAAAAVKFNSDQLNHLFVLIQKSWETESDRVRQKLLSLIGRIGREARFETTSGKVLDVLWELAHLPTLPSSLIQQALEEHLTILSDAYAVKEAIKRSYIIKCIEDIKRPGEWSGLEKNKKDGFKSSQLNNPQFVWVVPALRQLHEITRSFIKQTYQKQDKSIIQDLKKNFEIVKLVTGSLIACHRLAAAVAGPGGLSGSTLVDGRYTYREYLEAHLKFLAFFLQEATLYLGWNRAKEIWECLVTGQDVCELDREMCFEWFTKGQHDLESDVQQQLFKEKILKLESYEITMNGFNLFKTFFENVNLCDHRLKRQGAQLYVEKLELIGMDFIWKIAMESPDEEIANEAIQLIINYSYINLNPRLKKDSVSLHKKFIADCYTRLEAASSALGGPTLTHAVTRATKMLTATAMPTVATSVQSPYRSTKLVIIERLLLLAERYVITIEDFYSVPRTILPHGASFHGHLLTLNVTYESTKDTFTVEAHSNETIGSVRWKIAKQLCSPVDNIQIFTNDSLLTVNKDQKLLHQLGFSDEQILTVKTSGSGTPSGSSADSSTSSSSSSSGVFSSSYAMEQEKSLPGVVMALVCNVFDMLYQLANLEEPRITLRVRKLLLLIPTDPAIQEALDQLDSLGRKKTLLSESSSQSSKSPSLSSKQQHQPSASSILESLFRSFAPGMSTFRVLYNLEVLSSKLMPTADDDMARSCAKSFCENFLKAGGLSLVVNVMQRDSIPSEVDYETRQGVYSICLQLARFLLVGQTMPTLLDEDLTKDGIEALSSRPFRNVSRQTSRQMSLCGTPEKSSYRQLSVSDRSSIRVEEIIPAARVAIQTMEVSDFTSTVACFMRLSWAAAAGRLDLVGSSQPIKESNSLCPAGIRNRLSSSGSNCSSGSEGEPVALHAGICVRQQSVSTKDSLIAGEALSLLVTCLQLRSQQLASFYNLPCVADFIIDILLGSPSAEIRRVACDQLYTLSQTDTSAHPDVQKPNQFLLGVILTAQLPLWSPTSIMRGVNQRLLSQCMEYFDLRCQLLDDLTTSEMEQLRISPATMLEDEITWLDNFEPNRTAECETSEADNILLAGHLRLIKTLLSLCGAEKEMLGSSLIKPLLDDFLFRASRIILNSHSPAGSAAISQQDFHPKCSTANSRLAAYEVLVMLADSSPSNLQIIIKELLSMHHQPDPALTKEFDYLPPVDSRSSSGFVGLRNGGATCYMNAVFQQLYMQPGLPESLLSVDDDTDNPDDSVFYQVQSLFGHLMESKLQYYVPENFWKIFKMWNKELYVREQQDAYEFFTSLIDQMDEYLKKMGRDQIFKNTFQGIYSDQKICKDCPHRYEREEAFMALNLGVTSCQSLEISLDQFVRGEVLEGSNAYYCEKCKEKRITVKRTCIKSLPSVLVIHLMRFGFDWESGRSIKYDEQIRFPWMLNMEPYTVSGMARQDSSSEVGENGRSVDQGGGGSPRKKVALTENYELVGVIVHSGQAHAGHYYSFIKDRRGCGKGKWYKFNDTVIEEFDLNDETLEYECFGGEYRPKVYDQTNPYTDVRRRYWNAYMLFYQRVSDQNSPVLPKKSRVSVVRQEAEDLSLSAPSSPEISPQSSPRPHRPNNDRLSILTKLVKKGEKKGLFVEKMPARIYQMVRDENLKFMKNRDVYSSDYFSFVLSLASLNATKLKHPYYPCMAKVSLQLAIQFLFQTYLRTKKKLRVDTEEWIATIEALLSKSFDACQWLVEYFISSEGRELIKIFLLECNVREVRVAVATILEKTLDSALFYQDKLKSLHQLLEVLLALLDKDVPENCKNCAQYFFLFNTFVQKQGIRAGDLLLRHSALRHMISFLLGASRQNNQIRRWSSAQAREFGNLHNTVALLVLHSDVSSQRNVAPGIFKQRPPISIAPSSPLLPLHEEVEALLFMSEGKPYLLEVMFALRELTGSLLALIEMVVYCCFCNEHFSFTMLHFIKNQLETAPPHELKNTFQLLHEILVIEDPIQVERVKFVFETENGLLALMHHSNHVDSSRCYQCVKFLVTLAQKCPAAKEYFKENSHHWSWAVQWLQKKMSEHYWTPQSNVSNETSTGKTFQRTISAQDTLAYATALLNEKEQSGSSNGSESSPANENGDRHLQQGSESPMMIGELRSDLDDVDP
Procedure, shortened: as §1

[4] = molecular target: T3, USP25 (UniProt Q9UHP3)
T3 sequence (whole entry): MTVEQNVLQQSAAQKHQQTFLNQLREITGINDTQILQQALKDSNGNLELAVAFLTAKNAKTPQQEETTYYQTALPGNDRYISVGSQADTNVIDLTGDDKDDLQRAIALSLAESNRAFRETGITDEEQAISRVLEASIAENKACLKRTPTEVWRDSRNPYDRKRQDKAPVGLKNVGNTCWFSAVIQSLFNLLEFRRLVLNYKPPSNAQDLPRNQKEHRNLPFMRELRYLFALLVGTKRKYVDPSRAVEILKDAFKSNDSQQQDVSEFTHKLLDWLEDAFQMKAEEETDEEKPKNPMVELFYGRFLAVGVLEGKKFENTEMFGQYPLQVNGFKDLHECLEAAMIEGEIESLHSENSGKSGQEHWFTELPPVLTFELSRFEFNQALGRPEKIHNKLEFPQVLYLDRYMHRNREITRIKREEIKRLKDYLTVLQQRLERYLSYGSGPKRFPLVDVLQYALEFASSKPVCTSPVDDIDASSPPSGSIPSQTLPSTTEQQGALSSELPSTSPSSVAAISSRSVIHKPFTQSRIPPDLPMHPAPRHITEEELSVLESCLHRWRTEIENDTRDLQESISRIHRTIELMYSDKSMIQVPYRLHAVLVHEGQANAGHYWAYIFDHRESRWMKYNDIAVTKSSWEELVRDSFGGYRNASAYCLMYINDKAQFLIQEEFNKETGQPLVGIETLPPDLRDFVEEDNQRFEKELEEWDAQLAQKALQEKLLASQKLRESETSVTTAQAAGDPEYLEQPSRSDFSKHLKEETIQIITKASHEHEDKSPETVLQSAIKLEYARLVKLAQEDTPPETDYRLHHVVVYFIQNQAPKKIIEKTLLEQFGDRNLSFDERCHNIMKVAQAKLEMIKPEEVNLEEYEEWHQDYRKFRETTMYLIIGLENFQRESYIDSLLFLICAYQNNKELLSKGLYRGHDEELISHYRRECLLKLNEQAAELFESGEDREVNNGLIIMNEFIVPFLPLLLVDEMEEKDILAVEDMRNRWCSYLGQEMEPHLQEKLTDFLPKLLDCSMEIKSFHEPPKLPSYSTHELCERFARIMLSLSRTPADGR
Procedure, shortened: as §1

[5] = molecular target: T4, USP28 (UniProt Q96RU2)
T4 sequence (whole entry): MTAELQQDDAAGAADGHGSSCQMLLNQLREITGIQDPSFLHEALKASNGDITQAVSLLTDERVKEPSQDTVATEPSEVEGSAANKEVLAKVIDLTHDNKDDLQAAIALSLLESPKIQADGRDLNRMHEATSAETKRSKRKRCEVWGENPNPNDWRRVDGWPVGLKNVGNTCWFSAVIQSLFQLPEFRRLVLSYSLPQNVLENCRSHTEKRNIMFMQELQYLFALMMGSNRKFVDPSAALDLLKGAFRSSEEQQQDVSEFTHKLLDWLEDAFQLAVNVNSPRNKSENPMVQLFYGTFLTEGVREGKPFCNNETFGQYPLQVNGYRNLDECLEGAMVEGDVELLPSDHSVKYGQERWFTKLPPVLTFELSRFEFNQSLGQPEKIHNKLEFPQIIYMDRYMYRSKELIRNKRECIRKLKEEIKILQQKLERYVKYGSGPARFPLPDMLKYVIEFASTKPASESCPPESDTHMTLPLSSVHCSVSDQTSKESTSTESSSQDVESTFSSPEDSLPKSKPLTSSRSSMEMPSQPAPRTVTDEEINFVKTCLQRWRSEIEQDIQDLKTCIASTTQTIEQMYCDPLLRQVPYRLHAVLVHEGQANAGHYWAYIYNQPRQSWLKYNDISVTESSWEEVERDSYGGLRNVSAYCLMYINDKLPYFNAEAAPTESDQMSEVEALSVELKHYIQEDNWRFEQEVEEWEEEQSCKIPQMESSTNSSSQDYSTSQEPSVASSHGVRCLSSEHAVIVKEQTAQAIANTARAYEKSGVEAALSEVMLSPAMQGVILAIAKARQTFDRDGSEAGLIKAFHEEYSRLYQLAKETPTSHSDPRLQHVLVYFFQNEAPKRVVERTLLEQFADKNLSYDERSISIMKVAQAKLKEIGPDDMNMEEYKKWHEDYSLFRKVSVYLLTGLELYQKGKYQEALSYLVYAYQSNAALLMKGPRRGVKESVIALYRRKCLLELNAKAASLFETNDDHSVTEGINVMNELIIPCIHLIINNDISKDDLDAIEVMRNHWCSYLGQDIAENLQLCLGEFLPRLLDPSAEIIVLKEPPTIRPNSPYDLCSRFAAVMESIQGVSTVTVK
Procedure, shortened: as §1

Measured: log2 ratio of Biotin-Ahx-Ub-VS probe labelling

Cc1cnc2[nH]cc(CCNC(=O)CCl)c2c1
inactive: [1] -0.044 | [2] -0.375 | [3] -0.209 | [4] -0.347 | [5] -0.759
